Measurements: PubChem BioAssay (NCATS)
Activity calls are given as the source filed them. Calls come from the whole dose curve; as a rule, active = well fitted curve in the direction sought with a large enough effect; inconclusive = small, poorly fitted or top-dose-only effect, or another doubt; inactive = no such curve, though single readings can be large or run the other way.

assay: Cellular Toxicity (caspase-3) BJ (AID 658); conditions: BJ fibroblasts, luminescence, normalized: DMSO 0%, staurosporine 100%; series mostly up to 91.7 µM
Text: NIH Chemical Genomics Center [NCGC]
NIH Molecular Libraries Screening Centers Network [MLSCN]
National Institutes of Environmental Health Sciences [NIEHS]
National Toxicology Program [NTP]
We have developed a 1536-well cell-based assay for quantitative high throughput screening (qHTS) against a number of cell lines to determine in vitro caspase 3/7 activity of small molecules. This particular assay uses BJ cell line which is derived from normal human foreskin fibroblast.
NCGC Assay Protocol Summary:
The Caspase-Glo 3/7 assay (Promega) is a homogeneous method to measure caspase-3 and caspase-7 activities in cultured cells. The quantitation of caspase 3/7 activity is based on the cleavage of a peptide-aminoluciferin substrate. After caspase cleaves the substrate the free aminoluciferin is liberated and serves as the substrate of luciferase, which generates the light. The luminescent signal is proportional to amount of caspase 3/7 activity present.
Using the Caspase-Glo 3/7 assay, the amount of caspase 3/7 activity was measured in the BJ cell line with complete culture medium following compound treatment for 16 hours. The assay was performed in opaque white 1536-well plates. In the screen, staurosporine and tamoxifen were used as positive controls. Library compounds were measured for their ability to cause the activation of caspase 3/7 in the cell line, as reflected by an increase in luminescence signal, in a concentration-dependent manner. Data were normalized to the controls for basal activity (DMSO only) and 100% stimulation (10 uM staurosporine). AC50 values were determined from concentration-response data modeled with the standard Hill equation.
qHTS protocol for caspase 3/7 assay in the BJ cells
[Step] [Parameter] [Value] [Description]
1. Reagent; 5 uL; 1000 the BJ cells/well
2. Time; 5 hr; 37 °C incubation
4. Controls; 23 nL; Tamoxifen 0.23 uM to 100 uM & staurosporine 1.4 pM to 100 uM
5. Time; 16 hr; 37 °C incubation
6. Reagent; 5 uL; Caspase-Glo 3/7 reagent
7. Time; 1 hr; Room Temperature
8. Detection; Luminescence; Viewlux plate reader
Keywords: caspase 3/7, apoptosis, the BJ cell line, luminescence, NTPHTS, NTPHTS_NCGC, NIEHS, EPA, DSSTox, MLSMR, MLSCN, NIH Roadmap, qHTS, NCGC

SMILES	outcome
c1ccc2c(c1)-c1cccc3cccc-2c13	inactive
O=Cc1ccccc1	inactive
c1ccc(Nc2ccc3ccccc3c2)cc1	inactive
COC1=CC(=O)OC(CCc2ccc3c(c2)OCO3)C1 (stereo not drawn)	inactive
CCOc1cc(C=O)ccc1O	inactive
Cc1ccccc1O	inactive
COC(=O)c1ccccc1C(=O)OC	inactive
CC(C)(c1ccc(OCC2CO2)cc1)c1ccc(OCC2CO2)cc1 (stereo not drawn)	inactive
CCOC(=O)c1ccccc1N	inactive
CC(C)COC(=O)c1ccccc1C(=O)OCC(C)C	inactive
Oc1c(Cl)c(Cl)c(Cl)c(Cl)c1Cl	inactive
Oc1ccccc1Cl	inactive
CC(=O)/C=C/c1ccccc1	inactive
